According to PubChem BioAssay (NCI):
This is part of a sample that, as a whole, favours compounds with a hit. Of some 79,000 tested, about 15% had one in any assay. Rule as the data show it: active = growth inhibition above about 70%; inactive = the rest.

Experiments:
[1] = NCI Yeast Anticancer Drug Screen. Data for the rad50 strain (AID 155);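 also: 0% = growth of vehicle-only cultures of the same strain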; conditions: S. cerevisiae rad50 strain growth inhibition; at 50.0 µM; stronger effect = higher value
How it was run: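 Genetically altered yeast (DNA repair pathway); compound treatment; growth inhibition vs vehicle ctrl.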

[2] = NCI Yeast Anticancer Drug Screen. Data for the mec2-1 strain (AID 157); conditions: S. cerevisiae mec2-1 strain, at 50.0 µM, stronger effect = higher value
How it was run: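 Cells of the genetically defined mec2-1 yeast strain are incubated with test compound. Inhibition of growth is calculated against vehicle-treated controls.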

[3] = NCI Yeast Anticancer Drug Screen. Data for the sgs1 mgt1 strain (AID 161);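 also: 0% = growth of cultures given vehicle only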; conditions: S. cerevisiae sgs1 mgt1 strain, at 50.0 µM, stronger effect = higher value
How it was run: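 Test agents were incubated with a DNA-repair-mutant yeast strain. Growth was then read and compared against vehicle-treated controls.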

[4] = NCI Yeast Anticancer Drug Screen. Data for the cln2 rad14 strain (AID 165);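 also: 0% = growth equal to vehicle treated cultures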; conditions: S. cerevisiae cln2 rad14 strain, at 50.0 µM, stronger effect = higher value
How it was run: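 The screen exposed genetically defined yeast (cln2 rad14) to test compounds and scored growth inhibition relative to vehicle-treated controls.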

[5] = NCI Yeast Anticancer Drug Screen. Data for the bub3 strain (AID 167); conditions: S. cerevisiae bub3 mutant strain, at 50.0 µM, stronger effect = higher value
How it was run: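 Yeast carrying a defined mutation is treated with each compound, and growth is compared with that of vehicle-exposed cells to give inhibition.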

[6] = NCI Yeast Anticancer Drug Screen. Data for the mlh1 rad18 strain (AID 175); conditions: S. cerevisiae mlh1 rad18 strain growth inhibition; at 50.0 µM; stronger effect = higher value
How it was run: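 Compound-treated yeast growth, normalised to vehicle controls. Strain bears defined DNA repair mutations.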

Measured: growth inhibition

Cc1cccc(O)c1O
inactive: [1] 25.2% | [2] 0.15% | [3] 23.1% | [4] -0.2% | [5] 16.8% | [6] 20.4%

Cn1c(=O)c2c(ncn2CCNCC(O)c2cc(C(C)(C)C)c(O)c(C(C)(C)C)c2)n(C)c1=O (configuration not stated)
inactive: [1] 31.2% | [2] 6.35% | [3] 19% | [4] 16.8% | [5] -3.2% | [6] 11.2%

CCOC(=O)C1CC(=O)NC(N)=N1 (configuration not stated)
inactive: [1] -12.6% | [2] -29.4% | [3] -13.6% | [4] -7.95% | [5] -8.2% | [6] -14.2%

Cc1ccc(NC(=O)CN2CCCCC2)cc1
inactive: [1] -16.9% | [2] -7.65% | [3] -7% | [4] 3.9% | [5] -0.9% | [6] -21.9%

COc1ccc(-c2cc(=O)c3c(OC)cccc3o2)c(OC)c1OC
inactive: [1] -8.9% | [2] -12.7% | [3] -3.5% | [4] 0.95% | [5] -11.2% | [6] 9.8%

CC(C)NC(=O)CCSCCC(=O)NC(C)C
inactive: [1] 3.6% | [2] -10.7% | [3] -3.75% | [4] -6.8% | [5] -17.9% | [6] 10.1%

O=CNc1ncccn1
inactive: [1] -6.95% | [2] 1.3% | [3] 7.25% | [4] -2.05% | [5] -2.2% | [6] -7.75%

CCC/C=C(/CC)C(=O)OC(=O)/C(=C/CCC)CC
inactive: [1] 23.9% | [2] 2.1% | [3] 13.8% | [4] -7.25% | [5] 32.1% | [6] 13.6%

CCC(=O)Nc1cc(C)c(C)cc1C
inactive: [1] 4.75% | [2] -10.2% | [3] -2.2% | [4] -42% | [5] 6.6% | [6] -8.4%

CC(O)C1NC(=S)N(c2ccccc2)C1=O (configuration not stated)
inactive: [1] 17.4% | [2] 21% | [3] 20.8% | [4] -20.2% | [5] -14.4% | [6] 46%

COc1ccc(C(=O)C(C(=O)C(=O)Nc2ccc(Cl)c(Cl)c2)c2ccc(OC)cc2)cc1 (configuration not stated)
inactive: [1] -0.6% | [2] 11.2% | [3] -34.4% | [4] 38.1% | [5] 8.95% | [6] -17.3%

COC(=O)/C=C/C1C2C3(CCC(C)C12C)OCCS3 (configuration not stated)
inactive: [1] -23.4% | [2] -14.2% | [3] -4.45% | [4] -5.3% | [5] -6.95% | [6] -30.1%

NC1=NC(=O)C(CC(=O)Nc2ccc(Cl)cc2Cl)S1 (configuration not stated)
inactive: [1] -12.4% | [2] -17.6% | [3] -15.2% | [4] 3.3% | [5] -5.6% | [6] -5.6%

Cc1ccc2c(c1O)C(=O)c1ccccc1C2=O
inactive: [1] 35% | [2] 13.1% | [3] -8.8% | [4] -16.9% | [5] 29.7% | [6] 46.5%

CC(=O)Nc1cc(F)c(NC(C)=O)c(F)c1
inactive: [1] -2.05% | [2] -1.95% | [3] -18.9% | [4] -15.2% | [5] -9.05% | [6] -10.3%

CNC(=O)NC1C(O)COC(OC)C1O (configuration not stated)
inactive: [1] -2.65% | [2] 3.4% | [3] -0.6% | [4] -37.1% | [5] -4.15% | [6] 0.25%

O=c1cc(C(Br)(Br)Br)[nH]c2ccccc12
inactive: [1] 19.4% | [2] 3.25% | [3] 9.45% | [4] -5.7% | [5] 4.55% | [6] 18%

Cc1cccc(N2CCN(S(C)(=O)=O)CC2)c1
inactive: [1] 16.6% | [2] 6.85% | [3] 0.3% | [4] 18.4% | [5] 6.75% | [6] 5%

CC(O)CNc1ncnc2c1cnn2C (configuration not stated)
inactive: [1] -4.1% | [2] -24.9% | [3] -10.2% | [4] 8.8% | [5] -4.3% | [6] 12.8%

CC1(C)OS2(OC(C)(C)c3ccccc32)c2ccccc21
inactive: [1] -10.2% | [2] 6.85% | [3] 6.5% | [4] 8.75% | [5] 6.3% | [6] 7.65%

O=c1cc(-c2ccccc2)[nH]c2[nH]n(-c3ccccc3)c(=O)c12
inactive: [1] 8.55% | [2] 14.2% | [3] 24.8% | [4] -10.2% | [5] -9.55% | [6] 16.4%

CCC(CCC(=O)c1ccccc1)[N+](=O)[O-] (configuration not stated)
inactive: [1] -3.65% | [2] -14.8% | [3] -5.7% | [4] -8.5% | [5] 13.8% | [6] 7.2%

COc1ccc(OC)c(NC(=O)c2ccc(Cl)c(Cl)c2)c1
inactive: [1] -0.5% | [2] 14.3% | [3] 5.45% | [4] -9.25% | [5] 13.6% | [6] 0.85%

O=C(OC1CCCC1)c1ccccc1
inactive: [1] 5.3% | [2] 9.9% | [3] -26.1% | [4] -29.1% | [5] -10.2% | [6] -2.2%

Cc1nc(-n2nc(-c3ccccc3)cc2-c2ccccc2)sc1C(=O)/C=C/c1ccccc1
inactive: [1] 6.95% | [2] 18.9% | [3] 14.7% | [4] 9.1% | [5] 29.6% | [6] 12.9%

CC1CCC2CC(=O)C(Br)CC2(C)C1C (configuration not stated)
inactive: [1] 23.6% | [2] -8.95% | [3] 9.75% | [4] -5.35% | [5] -3.95% | [6] 7.45%

Cc1cccc2c(NCCC[N+](C)(C)[O-])c3c([N+](=O)[O-])ccc(C)c3nc12
inactive: [1] 54.1% | [2] -14.3% | [3] 43.8% | [4] 2.8% | [5] -3.1% | [6] 43%

CSc1nc(NC2OC(CO)C(O)C(O)C2O)c(Br)c(=O)n1C (configuration not stated)
inactive: [1] 0.4% | [2] -1.7% | [3] -6.3% | [4] -8.75% | [5] -2.75% | [6] 20.1%

COC(=O)c1ccc(CSc2ccccc2NC(=S)Nc2cccc(SC)c2)o1
inactive: [1] -15.2% | [2] -38.8% | [3] -18.6% | [4] 5.9% | [5] -31.9% | [6] -26.6%

NC(=S)NNC(=O)/C(=C/c1ccc(/C=C(\NC(=O)c2ccccc2)C(=O)NNC(N)=S)cc1)NC(=O)c1ccccc1
inactive: [1] 32.8% | [2] 27% | [3] 29.3% | [4] 39.8% | [5] 39.2% | [6] 31.8%

CC1CC(=O)C(CCC#N)=C(O)C1 (configuration not stated)
inactive: [1] 4.85% | [2] -14.2% | [3] -8.15% | [4] -9.9% | [5] 5.55% | [6] 4.95%

O=C(CCCC(=O)N/N=C/c1ccc(Cl)cc1)N/N=C\c1ccc(Cl)cc1
inactive: [1] -27.4% | [2] -9.9% | [3] -9.9% | [4] -11.6% | [5] -1.65% | [6] -16.9%

O=C(C[n+]1cccc(Cl)c1)c1cccc([N+](=O)[O-])c1
inactive: [1] -25.7% | [2] -7.2% | [3] -9.25% | [4] -3.8% | [5] 4.55% | [6] -5%

CN1NC(c2ccc(Cl)cc2)=C(C#N)C(=O)CC1c1ccccc1 (configuration not stated)
inactive: [1] 2.1% | [2] -7.95% | [3] -5.05% | [4] 10.5% | [5] -20.4% | [6] 2.35%

CCc1cccc(C(C)C)c1NC(=O)C(=O)C(C(=O)C(=O)OC)c1nc2ccccc2[nH]c1=O (configuration not stated)
inactive: [1] 5.95% | [2] -29.1% | [3] 8.85% | [4] 20.2% | [5] -9.5% | [6] 2.9%

CC(Nc1cccc(Cl)c1)S(=O)(=O)O (configuration not stated)
inactive: [1] 8.05% | [2] 5.7% | [3] -8% | [4] 26.4% | [5] 2% | [6] -0.25%

O=C1N(Cl)C2C(N1Cl)N(Cl)C(=O)N2Cl (configuration not stated)
inactive: [1] 5.35% | [2] -9.55% | [3] -18.4% | [4] -2.9% | [5] 2.95% | [6] -12.6%

CCOP(=O)(OCC)C(Cc1ccc(OC)c(OC)c1)N=C(c1ccccc1)c1ccccc1 (configuration not stated)
inactive: [1] 4.8% | [2] -5.7% | [3] -12.2% | [4] -13.3% | [5] -7.55% | [6] -7.9%

Cc1cc(C)n(C2OC(CO)C(O)C(O)C2O)c(=S)c1C#N (configuration not stated)
inactive: [1] 21.1% | [2] 14.8% | [3] 29.6% | [4] 5.4% | [5] 8.4% | [6] 35.4%

CCCCCCCC(=O)OCC(COC(=O)CCCCCCC)OC(=O)CCCCCCC
inactive: [1] 40.8% | [2] 3.6% | [3] 1.6% | [4] -33.5% | [5] 9.55% | [6] 27.1%

CCOC(=O)c1ccc(NC(=O)c2cnccn2)cc1
inactive: [1] -6.5% | [2] 0.3% | [3] -17.7% | [4] -15.4% | [5] -20.4% | [6] -2%

CCCCCCOC(=O)/C=C1/OC(=O)c2ccccc21
inactive: [1] -12.2% | [2] -15.5% | [3] 2.15% | [4] -60.5% | [5] 11.4% | [6] -16.4%
